# Test results taken from PubChem BioAssay (NCATS).
# Records with an inconclusive call do not appear. Values without a mark were called inactive. The source made the active and inactive calls. Calls follow the shape of the dose curve; as a rule, active = well fitted inhibition curve with a large enough effect; inconclusive = small, poorly fitted or top-dose-only effect; inactive = flat fitted curve, though single readings scatter. Where a SMILES comes first, the peptide text is derived from it. Bridges are numbered along the chain shown (N, C = ends). [ ]: non-standard residue; d: D form. The star is where a group is joined. Dab(CH2SO3H) = N[C@@H](CCNCS(=O)(=O)O)C(=O)O; X3 = CC[C@@H](C)CCCCC(=O)*; Dab = NCC[C@H](N)C(=O)O
# Experiment: Drug repurposing screens with cells derived from glioblastoma tumor samples (AID 1345199); also: nearly all actives have a fitted effect of over 40% in size
# Settings: GBM patient neurospheres viability, ATP luminescence, 48 h
# Summary of the method: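 Four patient lines of CD133+ GBM neurospheres were screened at several concentrations; hits were retested in those lines plus three slower-growing GBM lines, using 48-hour treatment and ATP-based viability.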
# [1] = at 45.9 µM (top of the series), tumour line B
# [2] = at 46.1 µM (top of the series), tumour line C
# [3] = at 45.9 µM (top of the series), tumour line D
# [4] = at 20 µM (top of the series), tumour line C
# [5] = at 21.2 µM (top of the series), tumour line B
# [6] = at 21.2 µM (top of the series), tumour line D
# [7] = at 21.3 µM (top of the series), tumour line A
# [8] = at 46 µM (top of the series), tumour line A
# % is scaled to controls: 0 for no effect and ±100 for the full control effect; potency is read from the fitted curve at half-maximal effect.
structure (smiles),measurement,setting,value
CC(=O)Oc1cc(C)c(OC(C)=O)c2ccccc12,"activity, negative = cell killing",[1],-16.5%
same,"activity, negative = cell killing",[2],0.711%
COCC(=O)Nc1cc(Sc2ccccc2)ccc1N=C(NC(=O)OC)NC(=O)OC,"activity, negative = cell killing",[2],-20.6%
same,Potency,tumour line A,6.31 µM (active)
O=C(COc1ccc(Cl)cc1)OCCNC12CC3CC(CC(C3)C1)C2,"activity, negative = cell killing",[1],-5.61%
same,"activity, negative = cell killing",[3],-18.7%
same,"activity, negative = cell killing",[2],-2.27%
COc1ccc(C[C@@H](C)NC[C@H](O)c2ccc(O)c(NC=O)c2)cc1,"activity, negative = cell killing",[1],-17.2%
same,"activity, negative = cell killing",[3],5.61%
same,"activity, negative = cell killing",[2],-20.1%
same,Potency,tumour line A,12.6 µM (active)
COc1ccc(CCNC[C@H](O)c2ccc(O)cc2)cc1OC,"activity, negative = cell killing",[1],-3.8%
same,"activity, negative = cell killing",[3],-0.958%
same,"activity, negative = cell killing",[2],-0.44%
C[C@H](CCC(=O)O)[C@H]1CC[C@H]2[C@@H]3[C@H](O)C[C@@H]4C[C@H](O)CC[C@]4(C)[C@H]3CC[C@]12C,"activity, negative = cell killing",[4],0.416%
same,"activity, negative = cell killing",[5],1.96%
same,"activity, negative = cell killing",[6],6.12%
same,"activity, negative = cell killing",[7],-15.4%
COC(=O)C1=C(C#N)NC(C)=C(C(=O)OC(C)C)C1c1cccc([N+](=O)[O-])c1 (stereo unspecified),"activity, negative = cell killing",[1],-5.18%
same,"activity, negative = cell killing",[3],-25.1%
same,Potency,tumour line A,14.1 µM (active)
CC[C@@H](C)CCCCC(=O)N[C@@H](CCNCS(=O)(=O)O)C(=O)N[C@H](C(=O)N[C@@H](CCNCS(=O)(=O)O)C(=O)N[C@H]1CCNC(=O)[C@H]([C@@H](C)O)NC(=O)[C@H](CCNCS(=O)(=O)O)NC(=O)[C@H](CCNCS(=O)(=O)O)NC(=O)[C@H](CC(C)C)NC(=O)[C@@H](CC(C)C)NC(=O)[C@H](CCNCS(=O)(=O)O)NC1=O)[C@@H](C)O (X3-[Dab(CH2SO3H)]T[Dab(CH2SO3H)][Dab][Dab(CH2SO3H)][dL]L[Dab(CH2SO3H)][Dab(CH2SO3H)]T; lactam 4-C),"activity, negative = cell killing",[1],-7.01%
same,"activity, negative = cell killing",[3],10.8%
same,"activity, negative = cell killing",[8],-16.2%
CC1(C)S[C@@H]2[C@H](NC(=O)C(C(=O)O)c3ccsc3)C(=O)N2[C@H]1C(=O)O (stereo partly specified),"activity, negative = cell killing",[1],5.71%
same,"activity, negative = cell killing",[3],-0.709%
same,"activity, negative = cell killing",[8],0.915%
same,"activity, negative = cell killing",[2],-15.8%
CC1(C)S[C@@H]2[C@H](NC(=O)C(N)c3ccccc3)C(=O)N2[C@H]1C(=O)OC1OC(=O)c2ccccc21 (stereo partly specified),"activity, negative = cell killing",[4],-5.29%
same,"activity, negative = cell killing",[5],-22.1%
same,"activity, negative = cell killing",[6],-10.3%
CCOC(=O)O[C@]1(C(=O)COC(=O)CC)CC[C@H]2[C@@H]3CCC4=CC(=O)C=C[C@]4(C)[C@H]3[C@@H](O)C[C@@]21C,"activity, negative = cell killing",[4],2.55%
same,"activity, negative = cell killing",[5],-5.02%
same,"activity, negative = cell killing",[6],-9.53%
same,"activity, negative = cell killing",[7],-19.6%
CCCCCCCC/C=C\CCCCCCCC(=O)O,"activity, negative = cell killing",[1],3.38%
same,"activity, negative = cell killing",[3],-14.1%
same,"activity, negative = cell killing",[2],14.2%
CCC(=O)O[C@@H]1CC(=O)O[C@H](C)C/C=C/C=C/[C@H](O)[C@H](C)C[C@H](CC=O)[C@H](O[C@@H]2O[C@H](C)[C@@H](O[C@H]3C[C@@](C)(O)[C@@H](OC(=O)CC)[C@H](C)O3)[C@H](N(C)C)[C@H]2O)[C@H]1OC,"activity, negative = cell killing",[4],18.5%
same,"activity, negative = cell killing",[5],-16.2%
same,"activity, negative = cell killing",[6],-1.85%
same,"activity, negative = cell killing",[7],-24.3%
O=CCCCC=O,"activity, negative = cell killing",[1],-2.9%
same,"activity, negative = cell killing",[3],-3.77%
same,"activity, negative = cell killing",[2],-3.46%
CO[C@H]1C=CO[C@@]2(C)Oc3c(C)c(O)c4c(O)c(c5c(nc6cc(C)ccn65)c4c3C2=O)NC(=O)/C(C)=C\C=C[C@H](C)[C@H](O)[C@@H](C)[C@@H](O)[C@@H](C)[C@H](OC(C)=O)[C@@H]1C,"activity, negative = cell killing",[1],-10.2%
same,"activity, negative = cell killing",[3],-26.2%
same,"activity, negative = cell killing",[2],-2.47%
C[C@H]1C[C@H]2[C@@H]3CCC4=CC(=O)C=C[C@]4(C)[C@@]3(F)[C@@H](O)C[C@]2(C)[C@@]1(O)C(=O)CO,"activity, negative = cell killing",[1],-16%
same,"activity, negative = cell killing",[3],-25%
same,"activity, negative = cell killing",[8],-24.5%
COC(=O)CCC(=O)CN,"activity, negative = cell killing",[1],-21.7%
same,"activity, negative = cell killing",[3],-18.7%
same,"activity, negative = cell killing",[8],-28.4%
same,"activity, negative = cell killing",[2],-13.1%
CCC(=O)NCCC1CCc2ccc3c(c21)CCO3 (stereo unspecified),"activity, negative = cell killing",[1],-16.2%
same,"activity, negative = cell killing",[2],-14.5%
same,Potency,tumour line A,11.2 µM (active)
O=C(O)C1CCCN1 (stereo unspecified),"activity, negative = cell killing",[1],-8.24%
same,"activity, negative = cell killing",[3],-1.47%
same,"activity, negative = cell killing",[2],-1.4%
